These results are taken from ChEMBL document CHEMBL4513216, “Probing the Open Global Health Chemical Diversity Library for Multistage-Active Starting Points for Next-Generation Antimalarials” (ACS Infect Dis, 2020).

Out of some 65,000 compounds screened, about 2,100 (3.2%) showed an effect of 50% or more. The median lay at about -52%. The entries come from a sample that favours strong results as a whole.

This test has as its system Plasmodium falciparum. Kind of test: Screen against P. falciparum Asexual Blood Stage (ABS), at 5uM. In kind it is functional, Dd2. As to conditions: tested at 5 uM.
`COc1c(CNC2CCc3c(Cl)cccc32)c(C)nn1C` (stereo not drawn): the INHIBITION was determined as 62.6%. The same measure for `COc1cccc(CN2CCCCCC2c2cccs2)c1O` (stereo not drawn): 3.59%; for `CN(C)C(CNCc1nc(-c2ccsc2)no1)c1ccsc1` (stereo not drawn): 55.4%. The same measure for `CN(C)c1nc(O)cc(C2CCN(C(=O)Cc3ccccn3)C2)n1` (stereo not drawn): -107%; for `Cc1ccc(C(=O)NC(CN2CCCC2=O)c2ccccc2)cn1` (stereo not drawn): -81.3%; for `CC1(c2ccccc2)CCCN(Cc2nnc(-c3cccnc3)o2)C1` (stereo not drawn): -119%.

As for `Cc1csc(Nc2cc(C3CN(C(C)C)C3)nc(C)n2)n1`, the INHIBITION is listed as -3.32%. The same measure for `OC1CCN(Cc2c(C3CCCNC3)[nH]c3ncccc23)CC1` (stereo not drawn): -65.3%; for `CN(C)CCN1CCCC12CCCN(Cc1ccco1)C2` (stereo not drawn): -71.8%. The same measure for `COCC1c2nnn(C)c2CCN1C(=O)CCc1cccc(OC)c1` (stereo not drawn): -85.3%; for `C[C@@H]1CN(c2nc(N)nc3c2CCC3)C[C@]1(C)O`: -48.4%. As for `CC(CN1CCCC1=O)NC(=O)c1ccc(C(F)(F)F)[nH]c1=O` (stereo not drawn), the INHIBITION is on record as -73.3%. For the compound `COCCOCC1(CNCc2cccc(OC)c2)C[C@@H](O)[C@@H](O)C1` (stereo partly drawn), the INHIBITION is -11.2%. Then `COC(=O)N1CCC2(CC1)CC(c1ccccc1)CN(C)C2` (stereo not drawn), with -17.2%.

For the compound `COc1ccc(OC)c(CNCc2c(C(C)C)nn(C)c2N(C)C)c1`, the INHIBITION worked out at 69.3%. Turning to `O=C(NCc1cc[nH]n1)NCC(O)c1ccc(F)cc1` (stereo not drawn), the INHIBITION is recorded as 3.65%. With `COc1cc(C(=O)Nc2nc(C)no2)ccc1OC(F)F`, the INHIBITION is recorded as -35.8%.

With `Cc1nc(CN2CCc3nc(NC(C)C)nc(C)c3C2)cs1`, the INHIBITION is -19.1%. With `Cn1ccnc1C(=O)N[C@@H]1CN(CC2CCOCC2)[C@@H]2CCCO[C@@H]21`, the INHIBITION was -60%.

For `c1cncc(COCc2n[nH]c3c2CN(Cc2ccco2)C3)c1`, the INHIBITION is recorded as -89.3%. Then `CCc1cnc(CN(C(C)=O)C2CCN(Cc3nccn3C)C2)o1` (stereo not drawn), with 51.5%. The same measure for `CS(=O)(=O)NC[C@]12COC[C@H]1CN(CCc1ccccc1)C2`: -29.9%; for `FC1(F)CCN(Cc2ccncc2)CC12CCN(c1cccnc1)C2` (stereo not drawn): 19.1%. As to `Cc1occc1C(=O)N1CCO[C@H]2[C@@H](Oc3ccccn3)CC[C@@H]21`, the INHIBITION was -73.5%. With `Cc1nc(CN2CCc3ncnc(-c4cccnc4)c3CC2)cs1`, the INHIBITION is given as -30.7%. Then `CC(C)NC(=O)C1(CC2CC(c3ccc(F)cc3)=NO2)CCNCC1` (stereo not drawn), with -90.4%. Then `Cc1ccc(C)c(S(=O)(=O)NC(=O)c2ccc(C)[nH]c2=O)c1`, with -134%; and `CC(=O)N1CCCC1c1cncc(Oc2ccc(F)cc2)n1` (stereo not drawn), with -118%; and `CC(NC(=O)N1CCN(c2cccs2)CC1)c1ccc(C#N)cc1` (stereo not drawn), with 63.2%. For `CN1CCOC(CNCc2ccc(OCc3ccccn3)cc2)C1` (stereo not drawn), the INHIBITION is listed as -15.8%.

For the compound `Cc1ccnn1CCC(=O)N1CCC(c2cnccn2)CC1`, the INHIBITION was -164%. In the case of `CN(C)C(=O)C1(Oc2ccc(Cl)cc2)CCNCC1`, the INHIBITION is listed as 49.2%. The same measure for `CN(Cc1cccnc1)[C@@H]1CN(c2ccccn2)[C@@H]2CCCO[C@H]12`: -39.4%. `CCOCCN1CCN(C=C2NN=C(c3occc3C)O2)CC1`: the INHIBITION is -7.75%. Then `Cc1ccc(S(=O)(=O)N2C[C@H]3C[C@H](NC(=O)c4ccccn4)[C@H]3C2)cc1`, with -55.2%. Then `COCC1CN(S(=O)(=O)C2CC2)Cc2ncn(CC3CC3)c21` (stereo not drawn), with -17.1%. The same measure for `CN1CCCC1CNC(=O)CCCOc1cccc(F)c1` (stereo not drawn): 35.7%; for `CN1CC(=O)N(c2ccccc2)Cc2c(NC3CC3)ncnc21`: -97.2%; for `Cc1cc(N2CCCC(O)(CN(C)C)CC2)nc(-c2ccccc2)n1` (stereo not drawn): 57.4%.

`CC(C(=O)NCc1ccco1)N1CCN(Cc2nccn2C)CC1` (stereo not drawn): the INHIBITION is recorded as -35.6%. The same measure for `Fc1ccc(CN2CCCC2Cn2cccn2)c2ncccc12` (stereo not drawn): 59.1%; for `CCn1nccc1CN(C)C(=O)Cn1nc(C)cc1C`: -52.5%; for `c1cc(N2CCSCC2)ccc1CNc1cncc2nnnn12`: -119%. The same measure for `CCOc1ccccc1CNC1CCCN(Cc2noc(C)n2)C1` (stereo not drawn): 48.7%; for `Cc1noc(C)c1CNC(=O)N1CCC(OCC2CC2)CC1`: -65.8%. Then `CN(C)C[C@@H]1CCC[C@@H]2CN(c3cccnc3)C[C@@H]21`, with 56.4%; and `Cc1cc(N2CCC(N(C)C(=O)c3ccc(C#N)cc3)CC2)nc(C)n1`, with -6.47%; and `CSc1ccc(CN2CCCC3(CNC(=O)c4ccccc4O3)C2)cc1` (stereo not drawn), with -85.7%. `O=C(NC1CCCC1)O[C@H]1COCCN(c2nc3ccccc3s2)C1`: the INHIBITION is -31.6%. The same measure for `O=C(Cc1ccc2c(c1)CCCC2)N[C@@H]1CC[C@@H](n2ccnc2)[C@@H]1O`: -119%. The same measure for `Cc1cc(CN(C)Cc2csc(-c3cccs3)n2)n[nH]1`: -130%; for `Cc1[nH]c2ccc(Cl)cc2c1CCNc1ncnc2c1CCNC2`: 52%.

With `CC(C)Nc1ncnc2c1CCN(C(=O)CCc1ccccc1)CC2`, the INHIBITION is -74.7%.

As for `CC1COC2(CCN(C(=O)Cc3ccncc3)CC2)C1` (stereo not drawn), the INHIBITION is reported as -78.3%. Then `c1cc2c(cc1CSCc1noc(C3CC3)n1)OCCO2`, with -17%.

On to `CN1CCOC(CNCc2csc(C3CCCCC3)n2)C1` (stereo not drawn), for which the INHIBITION came to 58.6%.

In the case of `c1cnc(N2CC[C@@H](N3CCOCC3)[C@@H]2Cc2ccncc2)nc1`, the INHIBITION was determined as -78%. Then `NC(=O)Cn1cc(NC(=O)N2CCN(c3ccccc3)CC2)cn1`, with 63.7%; and `CCc1cnc(NC(=O)NC2CCN(C)CC2)s1`, with -80.8%; and `Cc1ncc(CN(C)CCO)c2cc(C(=O)c3ccc(Br)cc3)oc12`, with 49.9%. Then `COCC(=O)N1CCCn2c(CN3CCCC3)nnc2C1`, with -108%; and `COC(=O)c1cccnc1N1CCC(Oc2cccc(F)c2)CC1`, with -23.9%; and `O=S(=O)(c1ccc(-c2cnco2)cc1)N1CCCC2(CCNCC2)CC1`, with 8.22%.

Take `c1cc(N2CCC3(COCc4cnc(NCC5CC5)nc43)C2)ncn1` (stereo not drawn): the INHIBITION is given as -14.7%. As to `CN1CCC2(Cc3ccccc3CN(C(=O)Cc3cccc(Cl)c3)C2)C1` (stereo not drawn), the INHIBITION worked out at 54.8%. On to `c1cnc2c(c1)cc([C@H]1CCCO1)n2CCN1CCCC1`, for which the INHIBITION is on record as 21.4%. For `Brc1cc2c(cc1CN1CCC(N3CCCCC3)CC1)OCCO2`, the INHIBITION came out at 61.5%. Then `CC(C)n1cc(C(=O)N2CCN(c3cccc(C(F)(F)F)c3)CC2)cn1`, with -46.5%.

For `CCN(CC)c1ccc(C2c3c(n[nH]c3C)N=C3COC(=O)C32)cc1` (stereo not drawn), the INHIBITION is reported as -48.4%. The same measure for `Cc1nn(CC(C)C)c(N(C)C)c1CNCc1ccc2c(c1)OCO2`: 54.6%; for `OCCN(CCO)Cc1ccc(Br)c2cccnc12`: -26.05%. The same measure for `Cc1cnn(CCNCc2csc(-c3ccc(F)cc3)n2)c1`: -58%. The same measure for `CC(C)CS(=O)(=O)N1CCC2(CN(c3cccc(F)c3)C(=O)CN2C)C1` (stereo not drawn): -101%; for `CCOCc1nc2c(c(N(C)Cc3ccsc3)n1)CCNCC2`: 64.4%; for `Cc1nc(CNC(=O)Nc2ccc(N(C)C)nc2)sc1C`: -121%. For the compound `O=C(c1ccc[nH]1)N1CCn2cc(Cn3cccn3)nc2C1`, the INHIBITION is on record as -68.4%. For the compound `c1cnnc(N2CCCC(NCc3nnc(-c4ccco4)o3)C2)c1` (stereo not drawn), the INHIBITION is given as -31.5%.

`Cc1ccc2nc(C3CCCN3Cc3csc(C)n3)[nH]c2c1` (stereo not drawn): the INHIBITION was 65.7%. Then `CN(C)S(=O)(=O)NC1CCCc2c1cnn2-c1ccc(C(C)(C)C)cc1` (stereo not drawn), with -174%; and `COCc1noc(CNc2nc(C3CCCC3)nc3c2CCNCC3)n1`, with 27.3%. The same measure for `COc1ccc(-c2ccnc(N)c2)c(OC)c1`: -90.3%; for `O=C(NCCNc1cc(N2CCCC2)cnn1)Nc1ccccc1F`: -93.6%. For `O=c1[nH]c(N2CCN(C3CC3)CC2)nc2c1cnn2-c1ccccc1`, the INHIBITION is given as 50.1%. The same measure for `O=C(NCc1ccccn1)[C@@]12CCO[C@@H]1CCN(Cc1ccccn1)C2`: -75.4%. Then `Cn1nccc1C(=O)N1CCCN(CCCc2ccccc2)CC1`, with -14.1%. Consider `CC(=O)N(Cc1noc(C)n1)C1CCN(Cc2cnc(C)s2)C1` (stereo not drawn), for which the INHIBITION is reported as -55.6%. With `COc1cccc(C(=O)N2C[C@@H](c3ccccc3)[C@@H]3NCCCC[C@@H]32)c1`, the INHIBITION is reported as 16.7%. Then `CN1CCN(C(=O)[C@H]2CC[C@@H]3[C@@H](CCN3Cc3ccsc3)O2)CC1`, with -1.36%. For the compound `CC(c1nc(C2CC2)no1)N1CCc2c(ncn2C)C1` (stereo not drawn), the INHIBITION was found to be -90.5%. Then `Cc1oc(C)c(C(=O)NCc2cccnc2N(C)C)c1C`, with -69.8%; and `COc1ccc2c(c1)CC(C1CCOCC1)N(C(=O)c1cnccn1)C2` (stereo not drawn), with -108%; and `CCN1C[C@H]2[C@@H](C1)N(S(=O)(=O)c1ccccc1F)CC[C@H]2OC`, with 48.5%.

Regarding `CCOc1nnc(CN(CC)CC(=O)Nc2c(F)cccc2F)s1`, the INHIBITION was -13.5%. The same measure for `O=C(Nc1nccs1)NC1CCN(Cc2ccccn2)CC1`: 63.7%. The same measure for `Cc1ccc(C(CNCc2cccn2C)N2CCOCC2)s1` (stereo not drawn): -38.5%; for `CN(C)C(=O)CC1CC2(CCNCC2)c2cc(F)ccc21` (stereo not drawn): -22.3%; for `CC(C)N1CCC(CNCc2c[nH]nc2C(C)(C)C)C1` (stereo not drawn): -90.2%.

In the case of `CCn1ccnc1CN1CCN(C(C)C(=O)N2CCCC2)CC1` (stereo not drawn), the INHIBITION is given as -81.3%. The same measure for `COc1ccc(-c2cnc(N(C)C)nc2C2CNCCO2)cc1` (stereo not drawn): 28.8%. As to `CCS(=O)(=O)N1Cc2ncn(C)c2C(COCC2CCOCC2)C1` (stereo not drawn), the INHIBITION is on record as -46.6%. Then `CC(C)c1nnc2n1CCN(Cc1ncc(-c3ccccc3)o1)C2`, with 62%. Then `Cc1ccc(-c2nc(CN3CCc4c(ncn4C)C3)cs2)o1`, with -159%; and `Cc1ccc(S(=O)(=O)N2Cc3c(CN(C)C)nn(C)c3C2)cc1`, with 42.8%; and `Cn1c(CN2CCOCC2)cc(=O)c(O)c1CN1CCCC1`, with -205%. The same measure for `CNC(=O)c1cn[nH]c1C1(C)CCCN(Cc2ccccc2OC)C1` (stereo not drawn): 31.1%; for `CC(C)(O)CSCCNCc1ccc(Cl)c2cccnc12`: 67.7%. As for `Cc1nc(CC(=O)N2CCn3c(nnc3C(C)C)C2)cs1`, the INHIBITION is 51.5%. The same measure for `CCCc1ccc(S(=O)(=O)Nc2ccc(=O)n(C)c2)cc1`: -53.7%.
